# Screening results as filed in PubChem BioAssay.
# Hits are enriched below; roughly 5.5% of the tested compounds scored in any of these assays.
# MBNL1-CUG inh = qHTS Assay for Inhibitors of MBNL1-poly(CUG) RNA binding. TR-FRET MBNL1-His/biotin-(CUG)12 binding, 665/545 ratio. Potency, µM (highest dose often 57.5 µM), for inactives: top-dose activity change, negative = inhibition, hits mostly inhibitors. 280,000 compounds, 0.036% hits; active = well fitted inhibition curve with a large enough effect in the signal ratio, with a control signal flat, not every such curve was filed as active; inconclusive = small, poorly fitted or top-dose-only effect, or effect the other way, or a change in a side signal; inactive = no such curve, though single readings can be large or run the other way; the % refers to the signal ratio; note: potency is the fitted concentration of half-maximal effect; % is set by controls: 0 for no effect and ±100 for the full control effect
#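 TR-FRET between His-tagged MBNL1 and biotin-(CUG)12 RNA, detected with Tb anti-His antibody (0.055 ng/ul) and streptavidin-XL665 (5 nM), 60 min at room temperature. Compounds titrated 92 nM to 58 uM; 665/545 nm ratio normalized to buffer and complex controls.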
# CtBP-E1A blk = qHTS Assay for Inhibitors of the CtBP/E1A Interaction | CtBP / adenovirus E1A interaction (AlphaScreen) | AlphaScreen GST-E1A/His-CtBP binding, 1536-well; active compounds read low | activity change, % (no concentration beside the values) | 340,000 compounds, 0.49% hits | AID 651724, 2012; in the data active = activity change below about -65%; inconclusive = mostly about -30% to -63%; note: % is set by controls: 0 for no effect and ±100 for the full control effect
#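 Protein mix (5X: 125 nM each GST-E1A, His-CtBP) was incubated with pinned compound 2 h at 37 deg C in dark, in 50 mM Tris pH 8.0 buffer with 300 mM NaCl. Glutathione donor and nickel acceptor beads followed; AlphaScreen signal read after 1 h.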
# RORg inh = qHTS for inhibitors of ROR gamma transcriptional activity; Nuclear receptor ROR-gamma (Mus musculus), P51450; Drosophila S2 Gal4-RORgamma UAS-luciferase reporter, 20 h; Potency, µM (top dose mostly 53.6 µM), for the others: at the top dose activity change, negative = inhibition, most hits filed as inhibitors; 310,000 compounds, 5.4% hits; AID 2551, 2010; note: potency is the fitted concentration of half-maximal effect; % is set by controls: 0 for no effect and ±100 for the full control effect; nearly all actives have a fitted effect of over 60% in size
#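 A Gal4/UAS one-hybrid system in insect cells: metallothionein-promoter Gal4–ROR gamma fusion plus Photinus luciferase reporter. Copper sulfate 700 uM final, 20 hr ambient incubation, luminescent detection after 10 min with reagent.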
# Gal4-VP16 FLuc = VP16 counterscreen qHTS for inhibitors of ROR gamma transcriptional activity; Drosophila S2 Gal4-VP16 UAS-luciferase, luminescence, 20 h; Potency, µM (series often up to 53.6 µM), for the others: top-dose activity, negative = inhibition, most hits filed as inhibitors; 310,000 compounds, 3.5% hits; AID 2546, 2010;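 note: Gal4-VP16 expression switched on by copper sulfate through the metallothionein promoter; potency is the fitted concentration of half-maximal effect; % is set by controls: 0 for no effect and ±100 for the full control effect; nearly all actives have a fitted effect of over 50% in size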
# CBFb RUNX1 block = qHTS Assay for Compounds Blocking the Interaction Between CBF-beta and RUNX1 for the Treatment of Acute Myeloid Leukemia; Runt-related transcription factor 1 (Homo sapiens) + Core-binding factor subunit beta …; AlphaScreen CBFb-His/RUNX1-biotin binding, biochemical; Potency, µM (highest dose often 59.8 µM), for inactives: at the highest dose activity, negative = inhibition, most hits filed as inhibitors; 230,000 tested, under 10 active; AID 1477, 2009; note: % of control where 0% means no effect
#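 Inhibition was taken as any reduction in AlphaScreen signal from the CBF-beta–RUNX1 pair (His and biotin tags, 30 nM each), measured after compound (15 min) and bead (90 min) incubations at room temperature.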
# Six1-Eya2 inh = qHTS Assay for Inhibitors of the Six1/Eya2 Interaction; Homeobox protein SIX1 (Homo sapiens) + Protein phosphatase EYA2 (Homo sapiens), …; AlphaScreen GST-Six1/His-Eya2 binding, biochemical; active compounds read low; activity change, % (concentration not given with the values); 360,000 compounds, 0.56% hits; AID 651725, 2012; in the data active = activity change below about -65%; inconclusive = mostly about -30% to -63%; note: % is set by controls: 0 for no effect and ±100 for the full control effect
# Target sequence (O00167 whole entry, looked up): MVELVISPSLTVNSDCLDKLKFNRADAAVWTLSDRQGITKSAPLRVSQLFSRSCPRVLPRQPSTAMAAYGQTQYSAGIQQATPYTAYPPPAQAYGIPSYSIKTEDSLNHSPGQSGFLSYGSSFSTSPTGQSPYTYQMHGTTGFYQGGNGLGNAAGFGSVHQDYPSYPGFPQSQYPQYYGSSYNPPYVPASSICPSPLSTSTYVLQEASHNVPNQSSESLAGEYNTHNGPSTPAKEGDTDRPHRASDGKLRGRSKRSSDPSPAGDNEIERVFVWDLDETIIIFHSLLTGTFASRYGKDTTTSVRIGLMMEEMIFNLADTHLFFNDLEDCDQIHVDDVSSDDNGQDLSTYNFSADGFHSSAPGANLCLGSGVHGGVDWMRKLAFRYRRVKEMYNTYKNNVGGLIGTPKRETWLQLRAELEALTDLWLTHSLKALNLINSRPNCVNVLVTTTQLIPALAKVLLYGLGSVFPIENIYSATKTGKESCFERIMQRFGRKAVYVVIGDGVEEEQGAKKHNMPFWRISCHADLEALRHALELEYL
# Target sequence (Q15475 whole entry, looked up): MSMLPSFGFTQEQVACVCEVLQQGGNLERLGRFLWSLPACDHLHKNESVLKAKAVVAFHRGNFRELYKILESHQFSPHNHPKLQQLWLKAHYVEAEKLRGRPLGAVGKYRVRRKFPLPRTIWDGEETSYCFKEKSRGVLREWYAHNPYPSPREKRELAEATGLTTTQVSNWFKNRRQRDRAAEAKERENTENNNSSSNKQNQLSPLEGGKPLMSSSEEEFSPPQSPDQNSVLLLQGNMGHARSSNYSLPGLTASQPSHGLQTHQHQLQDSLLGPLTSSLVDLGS
#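 Homogeneous AlphaScreen proximity assay pairing GST-Six1 with His-tagged Eya2 (added as 5X mix: 250 nM and 500 nM) in 50 mM Tris pH 8.0, 300 mM NaCl, 1 mM TCEP. Glutathione donor and nickel acceptor beads; 1 h, 37 °C, dark.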
# The depositor's hits bear a star; u = inconclusive; x = no result given; [ ] = dose if it differs, or a comment. Unless noted, calls come from the whole dose curve; as a rule, active = well fitted curve in the direction sought with a large enough effect; inconclusive = small, poorly fitted or top-dose-only effect, or another doubt; inactive = no such curve, though single readings can be large; an effect the other way counts as inactive or inconclusive.
SMILES,MBNL1-CUG inh,CtBP-E1A blk,RORg inh,Gal4-VP16 FLuc,CBFb RUNX1 block,Six1-Eya2 inh
CC(C)(C)c1ccc(-n2ncc3c2CCCC3NC(=O)C2(C(N)=O)CC2)cc1 (configuration not stated),-2%,1,u,2.5µM*,x,2
CCC(=O)NC(c1ccc([N+](=O)[O-])cc1)c1c(O)ccc2ccccc12 (configuration not stated),10%,-13,u,11µM*,-8%,-8
COc1ccc(C(=O)N/N=C/C(Br)=C/c2ccccc2)cc1,18%,u,3.5µM*,16µM*,-1%,-7
CCOC(=O)c1sc(NC(=O)CSc2nnc(Cc3ccccc3)o2)c(C(=O)OCC)c1C,-1%,1,u,-16%,2%,-1
CCOC(=O)C1=C(COC(=O)c2ncc(Cl)c(Cl)c2Cl)NC(=O)NC1C (configuration not stated),x,6,x,x,x,-2
O=C(N/N=C/c1ccccc1O)C(=O)N1CCCCCC1,4%,-88*,13µM*,13µM*,x,-79*
Oc1ccc(Br)cc1-c1cc(-c2ccccc2F)[nH]n1,1%,1,1.8µM*,3.5µM*,-2%,5
N=c1c(S(=O)(=O)c2ccccc2)cc2c(=O)n3ccccc3nc2n1Cc1ccco1,u,-2,u,u,1%,-10
O=C(N/N=C/c1cn(-c2ccccc2)nc1-c1cc2ccccc2o1)c1cccnc1,x,-4,4µM*,1.4µM*,-17%,-14
COc1cccc(/C=N/NC(=O)c2c(C)nc3ccc(Br)cn23)c1O,7%,-91*,2.5µM*,2.5µM*,x,-92*
Fc1ccc(NC(=S)NCc2ccccc2Cl)cc1,-14%,15,7.1µM*,14µM*,1%,9
O=[N+]([O-])c1ccc(O)c(-c2nn[nH]n2)c1,u,-94*,10µM*,-24%,-12%,-92*
CCCNC(=S)NNC(=O)c1cc(C2CC2)nc2ccccc12,14%,5,11µM*,10µM*,x,1
CC(C)CC(CC(C)C)=NNC(=O)c1ccc2c(c1)OCO2,4%,10,13µM*,5%,-1%,3
Cc1ccc(-c2nc(SC(C)C(=O)NC3CC3)n[nH]2)cc1 (configuration not stated),x,3,x,x,x,1
COc1ccc(CNC(=O)c2ccc(CS(=O)c3ccccc3)o2)cc1 (configuration not stated),-7%,-1,-12%,-11%,x,1
Cc1cccc(NC(=O)N(Cc2nc3ccccc3c(=O)[nH]2)C2CCCC2)c1,-11%,0,-33%,-4%,0%,-2
CC(Oc1ccc(Br)cc1)C(=O)Nc1ccc(S(=O)(=O)N(C)C2CCN(C)CC2)cc1 (configuration not stated),x,0,x,x,x,-3
CC(C)(C)/C(O)=C(/C#N)c1nc2ccccc2[nH]1,4%,-7,11µM*,u,-2%,-3
CC[C@]12c3[nH]c4ccc(OC)cc4c3CCN1C(=O)C(CC(=O)NCCCOC)C[C@@H]2C(=O)N1CCN(C(=O)C2CC2)CC1 (some centres not stated),x,0,x,x,x,0
COc1ccc(Cl)cc1NC(=O)C(OC)c1ccccc1 (configuration not stated),-4%,13,1%,-1%,5%,11
N#C/C(=C\Nc1ccc2c(c1)OCCO2)c1nc2ccccc2[nH]1,9%,-3,3.2µM*,5µM*,3%,-21
Cc1onc(-c2c(F)cccc2Cl)c1C(=O)O/N=C(\N)c1ccc([N+](=O)[O-])o1,u,-16,-13%,-25%,-29%,-10
O=C1NC2(CCCC2)N=C1c1ccc(F)cc1,7%,2,-5%,-4%,2%,4
O=C(/C=C/c1ccc(/C=C/C(=O)Nc2ccc(C3=NCCN3)cc2)cc1)Nc1ccc(C2=NCCN2)cc1,x,x,15%,-4%,u,x
SMILES,MBNL1-CUG inh,CtBP-E1A blk,RORg inh,Gal4-VP16 FLuc,CBFb RUNX1 block,Six1-Eya2 inh
COc1cccc(C2CC(=O)Nc3cc4c(cc32)CCC4)c1 (configuration not stated),-6%,x,u,13µM*,8%,-7
O=C(O)Cn1c(=O)c2c3c(sc2n(Cc2ccc(Cl)cc2Cl)c1=O)CCCC3,-5%,7,5%,7%,x,-4
O=C(CCCN1C(=O)/C(=C\c2ccco2)SC1=S)Nc1ccc2ccccc2c1,9%,-15,13µM*,10µM*,-13%,-15
COc1cccc(Nc2c3c(nc4c(-c5ccccc5)c(C)nn24)CCC3)c1,-3%,13,u,3.2µM*,u,25
CC(C)n1c(O)c(N=NC(=O)CNC(=O)CCc2ccccc2)c2ccccc21,u,4,1%,-2%,6%,-1
CCOc1ccc(N=Cc2ccc3ccccc3c2)cc1,1%,-9,3%,-11%,x,1
CC(CCc1ccccc1)NC(=O)CCNC(=O)c1ccccc1Cl (configuration not stated),x,x,x,x,x,0
CC(=O)Nc1nonc1-c1nc2ccccc2n1CCC(C)C,13%,10,13µM*,-18%,15%,4
COc1ccccc1C(=O)NCCC(=O)N(C)CC(=O)Nc1ccc(Cl)cc1,x,7,x,x,x,-4
CCOc1ccc(NC(=O)CCCn2c(=S)[nH]c3ccsc3c2=O)cc1,20%,-1,13µM*,u,0%,3
CC(C)CCNC(=O)C1(C)CCN1Cc1ccc(-c2ccccn2)cc1 (configuration not stated),x,21,x,x,x,17
COc1ccc(CN(C)Cc2nc3scc(-c4ccccc4)c3c(=O)[nH]2)cc1OC,x,0,1.4µM*,2.5µM*,-18%,1
Cc1ccn2cc(-c3ccc(O)c(O)c3)nc2c1,-5%,x,-39%,13µM*,x,-6
CC(C)c1ccc(CNn2cnnc2)cc1,-5%,6,8%,-1%,x,0
CN(C)c1nc(NCc2ccccc2)nc(N/N=C/c2ccc3c(c2)OCO3)n1,3%,-12,7.9µM*,u,7%,-14
CC(C)(C)c1ccc(OCc2ccc(C(=O)N/N=C/c3ccc(O)c(O)c3)cc2)cc1,-6%,-4,u,16µM*,-5%,-8
CCn1c(-c2ccccn2)nc2cc(S(=O)(=O)N(C)C)ccc21,-9%,-4,20%,3%,x,0
